The panel holds about 83,000 compounds, 20% with a hit somewhere; the sample as a whole holds those more often.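 A percent growth of 40 corresponds to 60% growth inhibition; 0 means no net growth; -100 means all cells died. Active threshold: below 10.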 Activity calls are given as the source filed them.
Legend:
Assay in all cases: NCI-60 one-dose screen, 48 h (100 = growth as untreated, 0 = no growth, -100 = all killed)
[1] = test system: HCT-15 colon
[2] = test system: HT29 colon
[3] = test system: SNB-75 CNS
[4] = test system: SNB-19 CNS
[5] = test system: U251 CNS
[6] = test system: PC-3 prostate
[7] = test system: SK-MEL-5 melanoma
[8] = test system: UACC-62 melanoma
[9] = test system: LOX IMVI melanoma
[10] = test system: SK-MEL-28 melanoma
[11] = test system: SK-MEL-2 melanoma
[12] = test system: EKVX NSCLC
[13] = test system: SN12C renal
[14] = test system: UO-31 renal
[15] = test system: TK-10 renal
[16] = test system: ACHN renal
[17] = test system: CAKI-1 renal
[18] = test system: A498 renal
[19] = test system: CCRF-CEM leukemia
[20] = test system: MOLT-4 leukemia; conditions: 10 µM unless noted

Measured: growth

O=C(N/N=C/c1c[nH]c2ccccc12)Nc1ccccc1Cl
inactive: [4]; 10 µM unless noted 32.8% | [5]; 10 µM unless noted 13.7% | [6]; 10 µM unless noted 26.5% | [8]; 10 µM unless noted 11.4% | [10]; 10 µM unless noted 39.7% | [11]; 10 µM unless noted 13.9% | [14]; 10 µM unless noted 23.2% | [15]; 10 µM unless noted 34.2% | [16]; 10 µM unless noted 10.7% | [17]; 10 µM unless noted 16.1%
active: [1]; 10 µM unless noted 7.73% | [2]; 10 µM unless noted -24.2% | [3]; 10 µM unless noted 5.18% | [7]; 10 µM unless noted -38.6% | [9]; 10 µM unless noted -45.1% | [12]; 10 µM unless noted 2.29% | [13]; 10 µM unless noted 0.991% | [18]; 10 µM unless noted -8.24% | [19]; 10 µM unless noted 9.84% | [20] 5.56%

CC/C(=C(\c1ccc(O)cc1)c1ccc(OCCN(C)C(=O)COCCNC(=O)Cc2ccc3c(c2)CN([C@@H]2CCC(=O)NC2=O)C3=O)cc1)c1ccccc1
inactive: [1]; 1 µM 110% | [1]; 10 µM 99.5% | [2]; 1 µM 110% | [2]; 10 µM 80.1% | [3]; 1 µM 44.9% | [4]; 1 µM 64.8% | [4]; 10 µM 49.8% | [5]; 1 µM 97.4% | [5]; 10 µM 80% | [6]; 1 µM 26.7% | [6]; 10 µM 18.7% | [7]; 1 µM 83.7% | [7]; 10 µM 31.8% | [8]; 1 µM 93.4% | [8]; 10 µM 77.8% | [9]; 1 µM 101% | [9]; 10 µM 90.4% | [10]; 1 µM 90.4% | [10]; 10 µM 57% | [11]; 1 µM 82.5% | [11]; 10 µM 56.8% | [12]; 1 µM 103% | [12]; 10 µM 92.1% | [13]; 1 µM 73.9% | [13]; 10 µM 38.1% | [14]; 1 µM 92% | [14]; 10 µM 91.6% | [15]; 1 µM 105% | [15]; 10 µM 84.2% | [16]; 1 µM 104% | [16]; 10 µM 102% | [17]; 1 µM 99.2% | [17]; 10 µM 90.1% | [18]; 1 µM 117% | [18]; 10 µM 98.2%
active: [3]; 10 µM 4.63% | [19]; 1 µM -2.66% | [19]; 10 µM -7.62%

CC/C(=C(/c1ccc(O)cc1)c1ccc(OCCN(C)C(=O)COCCOCCNC(=O)Cc2ccc3c(c2)CN([C@@H]2CCC(=O)NC2=O)C3=O)cc1)c1ccccc1
active: [19]; 1 µM -11%
inactive: [1]; 1 µM 107% | [1]; 10 µM 105% | [2]; 1 µM 102% | [2]; 10 µM 83% | [3]; 1 µM 59.6% | [3]; 10 µM 22.7% | [4]; 1 µM 79.5% | [4]; 10 µM 47.5% | [5]; 1 µM 91.9% | [5]; 10 µM 88.7% | [6]; 1 µM 52.8% | [6]; 10 µM 24.4% | [7]; 1 µM 96.3% | [7]; 10 µM 65.8% | [8]; 1 µM 95.6% | [8]; 10 µM 88.2% | [9]; 1 µM 95.1% | [9]; 10 µM 92.1% | [10]; 1 µM 98.3% | [10]; 10 µM 74.3% | [12]; 1 µM 99.4% | [12]; 10 µM 105% | [13]; 1 µM 88.7% | [13]; 10 µM 53.5% | [14]; 1 µM 91.6% | [14]; 10 µM 89.4% | [15]; 1 µM 101% | [15]; 10 µM 89.2% | [16]; 1 µM 102% | [16]; 10 µM 106% | [18]; 1 µM 119% | [18]; 10 µM 115% | [19]; 10 µM 16.7%

CCC(=O)c1c2c(c3ccc4c5ccccc5ccc4n13)C(=O)c1ccccc1C2=O
inactive: [1]; 10 µM unless noted 66.8% | [2]; 10 µM unless noted 94.2% | [3]; 10 µM unless noted 113% | [4]; 10 µM unless noted 66.7% | [5]; 10 µM unless noted 90.4% | [6]; 10 µM unless noted 77.1% | [8]; 10 µM unless noted 54.9% | [9]; 10 µM unless noted 50.1% | [10]; 10 µM unless noted 76.4% | [11]; 10 µM unless noted 89.2% | [12]; 10 µM unless noted 71.2% | [13]; 10 µM unless noted 85.6% | [14]; 10 µM unless noted 59.8% | [15]; 10 µM unless noted 122% | [16]; 10 µM unless noted 83.3% | [17]; 10 µM unless noted 84% | [18]; 10 µM unless noted 215% | [19]; 10 µM unless noted 100% | [20] 89.6%
active: [7]; 10 µM unless noted -23.6%

CC/C(=C(\c1ccc(O)cc1)c1ccc(OCCNC)cc1)c1ccccc1
inactive: [1]; 1 µM 107% | [1]; 10 µM 69.8% | [2]; 1 µM 98.7% | [2]; 10 µM 55.6% | [3]; 1 µM 110% | [3]; 10 µM 62.7% | [5]; 1 µM 98.6% | [5]; 10 µM 57.4% | [6]; 1 µM 101% | [6]; 10 µM 83% | [7]; 1 µM 97.1% | [7]; 10 µM 89.2% | [8]; 1 µM 91.6% | [8]; 10 µM 101% | [9]; 1 µM 86.9% | [9]; 10 µM 83.1% | [11]; 1 µM 95.1% | [11]; 10 µM 98.7% | [12]; 1 µM 98.9% | [12]; 10 µM 96.4% | [13]; 1 µM 101% | [13]; 10 µM 73.8% | [14]; 1 µM 90.2% | [14]; 10 µM 62.7% | [15]; 1 µM 91.2% | [15]; 10 µM 94.5% | [16]; 1 µM 98.4% | [16]; 10 µM 90.4% | [17]; 1 µM 98.9% | [17]; 10 µM 85.3% | [18]; 1 µM 104% | [18]; 10 µM 91.2% | [19]; 1 µM 89.9% | [19]; 10 µM 92.6%

Reference: PubChem BioAssay (NCI)
